Records with an inconclusive call do not appear. Activity calls are given as the source filed them. The calls were made as follows, unless noted: active = hit-call score of the fitted dose curve at least 0.9, where 1 is the maximum; inactive = score below 0.9.

Experiment [1] can be described thus: CCTE_Simmons_MITO_inhib_resp_rate: CCTE's HepG2 Seahorse XF Respirometric Screening Assay at Inhibited Respiratory State [full ETC block], Simmons Lab (AID 2284006). Conditions: actives raise or lower the signal. The procedure, abridged:
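OCR read-out in the inhibited phase following rotenone/antimycin A, after compound and FCCP injections, in HepG2 cells. Seven concentrations (125 nM to 100 uM final), three biological replicates, 6-min cycles over 72 min; DMSO baseline.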

Experiment [2] can be described thus: CCTE_Shafer_MEA_acute_spike_number: CCTE's Neural Acute Assay for Total Number of Spikes, Shafer Lab (AID 2284008).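 As to AC50: curve fitted for decrease in spike count so AC50 reflects inhibitors.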 In a few lines: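 Cortical neurons from rat, matured to DIV 13 or 15 on microelectrode arrays, are recorded at 37 C before and during 40-min exposure to 0.03-40 uM compound. Wells need >/= 10 active electrodes.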
The nature of experiment [3]: CCTE_Shafer_MEA_acute_firing_rate_mean: CCTE's Neural Acute Assay for Mean Firing Rate, Shafer Lab (AID 2284009).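 Also: analyzed for loss of signal so actives lower firing rate relative to DMSO.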 The procedure, abridged: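 Rat cortical neuron cultures matured to DIV 13 or 15, equilibrated 20 min at 37 C, then recorded 40 min for baseline. Compound (0.03-40 uM) added and a further 40 min recorded; percent change in mean firing rate calculated per well.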

Experiment [4] in a line: CCTE_Harrill_HTTr_Viability_MCF7: CCTE's 6-hour Cell Viability Assessment for the High-Throughput Transcriptomics (HTTr) Platform, in MCF-7 cells cultured in DMEM + 10% fetal bovine serum, Harrill Lab (AID 2284010). In a few lines: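 PI exclusion, high-content imaging; 8-pt dilution series, 6 h exposure; bidirectional fit vs DMSO (neg. ctrl/baseline); gain of signal = loss of membrane integrity.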

A short description of experiment [5]: CCTE_Harrill_HTTr_Apoptosis_MCF7: CCTE's 6-hour Apoptosis Assessment for the High-Throughput Transcriptomics (HTTr) Platform, in MCF-7 cells cultured in DMEM + 10% fetal bovine serum, Harrill Lab (AID 2284011). In a few lines: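 Cells are dosed with test chemicals at eight concentrations and imaged 6 hours later for caspase-3/7 activity using a green fluorogenic detection reagent. Activity is fitted in both directions against DMSO controls.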

Experiment [6] in a line: CCTE_Shafer_MEA_acute_burst_number: CCTE's Neural Acute Assay for Single-Electrode Bursts, Shafer Lab (AID 2284013). The procedure, abridged:
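Percent change in single-electrode burst number per well, from 40-min recordings taken before and after adding compound (0.03-40 uM) to primary rat cortical neurons on MEA plates at DIV 13 or 15, 37 C.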

The nature of experiment [7]: CCTE_Shafer_MEA_acute_burst_duration_mean: CCTE's Neural Acute Assay for Mean Burst Duration, Shafer Lab (AID 2284014).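 Also: hits are decreases in mean burst duration relative to DMSO controls.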 In a few lines:
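Rat cortical cultures, DIV 13/15; 40 min baseline, then 40 min with compound (0.03-40 uM), 37 C. Spikes: 300-5000 Hz band-pass, 8x rms threshold. Read-out: % change in mean single-electrode burst duration, DMSO-referenced, loss direction.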

Experiment [8] can be described thus: CCTE_Shafer_MEA_acute_per_burst_spike_number_mean: CCTE's Neural Acute Assay for Average Number of Spikes Per Burst, Shafer Lab (AID 2284015).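 Also: hits are decreases in mean spikes per burst versus baseline.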 In a few lines: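 Percent change in mean spikes per single-electrode burst is compared between a 40 min baseline and a 40 min recording with compound (0.03-40 uM). Cultures were rat cortical neurons on MEA plates at DIV 13 or 15, recorded at 37 C, with DMSO as the negative control.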

Experiment [9] in a line: CCTE_Shafer_MEA_acute_interburst_interval_mean: CCTE's Neural Acute Assay for Mean Interburst Interval, Shafer Lab (AID 2284016).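 Also: percent change of mean interburst interval versus each well's own pre-dose baseline; curves fitted for decrease in interburst interval relative to DMSO.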 The procedure, abridged: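 Percent change in mean single-electrode interburst interval was calculated per well from 40 min recordings before and after compound (0.03-40 uM). Recordings were made at 37 C on rat cortical cultures at DIV 13 or 15, with spikes detected at 8x rms threshold.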

Experiment [10] is described as follows: CCTE_Shafer_MEA_acute_burst_percentage_mean: CCTE's Neural Acute Assay for Percentage of Spikes in a Burst, Shafer Lab (AID 2284017).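 As to AC50: curve fitted for loss of signal so potency reflects decreased burst percentage.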 The procedure, abridged:
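Well-level mean burst percentage from a 40-min recording after compound (0.03-40 uM) expressed as percent change from a 40-min baseline at 37C. Cultures: primary rat cortical neurons on MEA, dosed on DIV 13 or 15; fitted downward relative to DMSO.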

Experiment [11] addresses Nucleoli Translocation, AR (gene 367) (UniProt P10275). In words: UPITT_HCI_U2OS_AR_TIF2_Nucleoli_Antagonist: University of Pittsburgh U2OS Androgen Receptor-Transcriptional Intermediary Factor 2 (AR-TIF2) Antagonism High Content Imaging Assay for Nucleoli Translocation (AID 2283997; active = hit-call score of the fitted dose curve at least 0.9, where 1 is the maximum). In a few lines:
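Compounds are added at 20 uM final concentration in 0.2% DMSO to U2OS cells carrying AR-RFP and TIF2-GFP fusions. Nucleolar AR-RFP fluorescence is then quantified by automated imaging. Antagonism is fitted positively against DHT baseline.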

Experiment [12] shares this target. Nature of the experiment: UPITT_HCI_U2OS_AR_TIF2_Nucleoli_Agonist: University of Pittsburgh U2OS Androgen Receptor-Transcriptional Intermediary Factor 2 (AR-TIF2) Agonism High Content Imaging Assay for Nucleoli Translocation (AID 2283998; active = hit-call score of the fitted dose curve at least 0.9, where 1 is the maximum). In a few lines:
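Red-tagged human androgen receptor co-expressed with GFP-tagged TIF2 serves as the binding reporter. Primary testing used 20 uM final (0.2% DMSO); follow-up dose response covered 0.195 to 50 uM final (0.5% DMSO).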

Experiment [13] deals with Ratio of Nucleoli Translocation and Cytoplasm, AR (gene 367) (UniProt P10275). In words: UPITT_HCI_U2OS_AR_TIF2_Nucleoli_Cytoplasm_Ratio_Antagonist: University of Pittsburgh U2OS Androgen Receptor-Transcriptional Intermediary Factor 2 (AR-TIF2) Antagonism High Content Imaging Assay for Ratio of Nucleoli Translocation and Cytoplasm (AID 2283999; active = hit-call score of the fitted dose curve at least 0.9, where 1 is the maximum;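 also: antagonists lower the DHT-driven ratio of nucleolar to cytoplasmic red signal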). The procedure, abridged:
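Read-out is the ratio of nucleolar to cytoplasmic AR-RFP fluorescence, imaged by high-content microscopy in U2OS cells coexpressing TIF2-GFP. Single-point 20 uM screen, triplicate confirmation, then 0.195–50 uM dose response; activity referenced to DHT baseline.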

Experiment [14] in a line: CCTE_Harrill_HTTr_CellCount_MCF7: CCTE's Cell Proliferation Assessment for the High-Throughput Transcriptomics (HTTr) Platform, Harrill Lab (AID 2284012; active = hit-call score of the fitted dose curve at least 0.9, where 1 is the maximum;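 also: count of Hoechst-stained nuclei per well by high-content imaging in MCF-7 cells; cells exposed to compound for six hours; intended direction is loss of nuclei count meaning fewer cells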). In a few lines: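 Readout: Hoechst nuclear count by high-content imaging. MCF-7, 8-point dilution series, 6 h exposure. Bidirectional fit vs DMSO baseline.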
Another experiment concerns DIO1 (gene 1733). Nature of the experiment: CCTE_GLTED_hDIO1: CCTE's human Deiodinase 1 (DIO1) Inhibition Assay, Great Lakes Toxicology and Ecology Division (GLTED) Lab (AID 2283987; active = hit-call score of the fitted dose curve at least 0.9, where 1 is the maximum;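 also: isolated human DIO1 enzyme in a cell-free setup rather than cells; enzyme activity read as free iodide liberated from substrate via Sandell-Kolthoff colorimetry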). In a few lines: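 Cell-free hDIO1 assay, triplicate plates. Absorbance of the Sandell-Kolthoff reaction reports enzyme-liberated iodide; iodinated chemicals or nitrite, iron and thiocyanate may interfere.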

The nature of experiment [15]: CCTE_Harrill_HTTr_Apoptosis_DMEM_6hr: (Pilot) CCTE's 6-hour Apoptosis Assessment for the High-Throughput Transcriptomics (HTTr) Platform, in MCF-7 cells cultured in DMEM + 10% fetal bovine serum, Harrill Lab (AID 2283981). The procedure, abridged:
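MCF-7 cells grown in DMEM + 10% FBS were exposed for 6 hours to an eight-point dilution series. CellEvent Caspase 3/7 Green signal was imaged; activity fitted bidirectionally against DMSO.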

The nature of experiment [16]: CCTE_Harrill_HTTr_Apoptosis_DMEM_12hr: (Pilot) CCTE's 12-hour Apoptosis Assessment for the High-Throughput Transcriptomics (HTTr) Platform, in MCF-7 cells cultured in DMEM + 10% fetal bovine serum, Harrill Lab (AID 2283982). In a few lines:
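Caspase-3/7 activity was measured by high-content imaging (CellEvent Caspase 3/7 Green) after a 12-hour exposure of MCF-7 cells grown in DMEM with 10% FBS. Eight-point concentration series, fitted bidirectionally against vehicle.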

Experiment [17] can be described thus: CCTE_Harrill_HTTr_Apoptosis_DMEM_24hr: (Pilot) CCTE's 24-hour Apoptosis Assessment for the High-Throughput Transcriptomics (HTTr) Platform, in MCF-7 cells cultured in DMEM + 10% fetal bovine serum, Harrill Lab (AID 2283983). In a few lines:
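Caspase-3/7 activity read by high-content imaging (CellEvent Green reagent) 24 h after dosing. MCF-7 cells grown in DMEM with 10% FBS received an eight-point concentration series; fits were bidirectional versus DMSO.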

Experiment [18] in a line: CCTE_Harrill_HTTr_Apoptosis_PRF_DMEM_6hr: (Pilot) CCTE's 6-hour Apoptosis Assessment for the High-Throughput Transcriptomics (HTTr) Platform, in MCF-7 cells cultured phenol red-free DMEM + 10% charcoal-stripped fetal bovine serum, Harrill Lab (AID 2283984). The procedure, abridged: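 Caspase-3/7 activity (CellEvent Green) read by high-content imaging 6 h after dosing, eight concentrations. Cells: MCF-7, phenol red-free DMEM with 10% charcoal-stripped serum. Curves fit both directions against DMSO.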

A short description of experiment [19]: CCTE_Harrill_HTTr_Apoptosis_PRF_DMEM_24hr: (Pilot) CCTE's 24-hour Apoptosis Assessment for the High-Throughput Transcriptomics (HTTr) Platform, in MCF-7 cells cultured in phenol red-free DMEM + 10% charcoal-stripped fetal bovine serum, Harrill Lab (AID 2283986). In a few lines: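 Eight concentrations tested for 24 h on MCF-7 grown in charcoal-stripped serum, phenol red-free DMEM. High content imaging of CellEvent Caspase 3/7 Green signal gives apoptosis read-out, fitted both ways relative to DMSO.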

Chain of Ratio of Nucleoli Translocation and Cytoplasm, AR (gene 367) (P10275 whole entry, looked up): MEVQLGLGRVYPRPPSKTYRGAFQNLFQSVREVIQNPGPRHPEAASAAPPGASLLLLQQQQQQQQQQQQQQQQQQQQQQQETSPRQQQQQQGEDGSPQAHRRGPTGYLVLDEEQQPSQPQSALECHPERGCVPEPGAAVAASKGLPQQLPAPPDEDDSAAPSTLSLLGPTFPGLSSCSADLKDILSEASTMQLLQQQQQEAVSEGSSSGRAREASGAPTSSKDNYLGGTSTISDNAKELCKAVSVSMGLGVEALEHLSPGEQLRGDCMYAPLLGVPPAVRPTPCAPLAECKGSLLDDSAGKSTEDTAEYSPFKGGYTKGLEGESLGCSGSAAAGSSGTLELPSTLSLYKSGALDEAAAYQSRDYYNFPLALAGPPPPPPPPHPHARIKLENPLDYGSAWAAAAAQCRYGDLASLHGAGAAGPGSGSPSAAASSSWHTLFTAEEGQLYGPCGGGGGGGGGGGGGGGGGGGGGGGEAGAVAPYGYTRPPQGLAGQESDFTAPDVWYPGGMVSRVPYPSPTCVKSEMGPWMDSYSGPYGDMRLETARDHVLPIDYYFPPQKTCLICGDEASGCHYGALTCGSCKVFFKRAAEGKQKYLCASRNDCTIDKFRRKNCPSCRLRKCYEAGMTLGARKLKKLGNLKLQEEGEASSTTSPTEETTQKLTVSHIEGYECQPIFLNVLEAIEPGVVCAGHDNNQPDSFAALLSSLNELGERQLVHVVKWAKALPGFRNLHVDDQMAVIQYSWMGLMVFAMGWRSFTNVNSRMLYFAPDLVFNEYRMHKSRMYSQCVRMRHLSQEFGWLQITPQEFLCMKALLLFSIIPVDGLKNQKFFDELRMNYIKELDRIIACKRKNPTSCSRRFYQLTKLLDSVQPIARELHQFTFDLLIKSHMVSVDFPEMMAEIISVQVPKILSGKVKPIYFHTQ
Chain of Nucleoli Translocation, AR (gene 367) (P10275 whole entry, looked up, the tested form may be a part): as the sequence (P10275 whole entry, looked up) above

As for `Cc1cc2c(cc1C(F)(F)F)N(C(=O)Nc1ccc(Oc3cccnc3C)nc1)CC2`, the compound was classed as inactive in [1], in [2], in [3], in experiment [4], in [5] and in [6]. Further, the result in [7], in [8], in experiment [9] and in [10] was inactive.
As for `OCCO`, the compound was called inactive in experiment [11], in [12], in experiment [13], in experiment [4], in experiment [5] and in [14].
Consider `CC(C)(c1cc(Br)c(O)c(Br)c1)c1cc(Br)c(O)c(Br)c1`, for which the AC50 with DIO1 (gene 1733) was 37.6 µM (active); in experiment [10] it was 19.1 µM (active). The outcome in [1], in experiment [2], in experiment [3], in experiment [4], in experiment [5] and in experiment [6] was inactive. Further, the outcome in experiment [7], in experiment [8] and in experiment [9] was inactive.
For the compound `O=C(O)Cn1c(=O)n(Cc2ccc(Br)cc2F)c(=O)c2ccc(Cl)cc21`, the call in [11], in experiment [12], in [13], in experiment [4] and in [5] was inactive.
With `CCN(CC)C(=O)c1cc(S(=O)(=O)Cc2ccccc2)c(N2CCC(c3ccccc3)CC2)cc1N(CC)CCN(C)C`, the concentration at half-maximal activity (AC50) was 40 µM (active) in the experiment with DIO1 (gene 1733); 3.04 µM (active) in experiment [2]; 3.04 µM (active) in experiment [3]; 0.553 µM (active) in experiment [7]; 1.54 µM (active) in experiment [8]; 13 µM (active) in experiment [10]. The result in [4], in [5], in experiment [14], in experiment [6] and in [9] was inactive.
Take `CCCCOC(=O)c1ccc(O)cc1`: the compound was called inactive in experiment [11], in experiment [12], in experiment [13], in experiment [1], in experiment [2] and in experiment [3]. Further, the result in experiment [4], in experiment [5], in experiment [14], in experiment [6], in [7] and in [8] was inactive. The AC50 in experiment [9] is 31 µM (active); in experiment [10] it was 31.1 µM (active).
Regarding `COCC(C)OCC(C)OCC(C)O` (configuration not stated), the outcome in [11], in [12], in [13], in experiment [4] and in experiment [5] was inactive.
For the compound `CC(C)(C)c1cc(/C=C2\SC(N)=NC2=O)cc(C(C)(C)C)c1O`, the half-maximal activity concentration (AC50) is 3.01 µM (active) in the experiment with DIO1 (gene 1733), 14.7 µM (active) in [2], 14.8 µM (active) in [3] and 14.6 µM (active) in [9]. Besides, the outcome in experiment [4], in experiment [5], in experiment [14], in experiment [6], in [7] and in experiment [8] was inactive. Also, in [10], the compound was classed as inactive.
`O=C(O)c1ccccc1C(=O)OCc1ccccc1`: the compound was called inactive in [11], in [4], in [5] and in experiment [14].
On to `OC12N=C(c3ccccc3)SC1Cc1cc(Cl)ccc12` (configuration not stated), for which the concentration at half-maximal activity (AC50) with DIO1 (gene 1733) is 21.1 µM (active); in experiment [2], 6.83 µM (active); in [3], 6.86 µM (active); in experiment [6], 6.49 µM (active); in experiment [7], 20 µM (active); in experiment [9] it was 6.48 µM (active). The AC50 in experiment [10] is 32.6 µM (active). The compound was classed as inactive in [1], in experiment [4], in experiment [5], in experiment [14] and in experiment [8].
`CC(C)(O)c1ccc(CNC(=O)c2cccnc2Oc2ccc3nonc3c2)cc1`: the call in experiment [1], in [4] and in experiment [5] was inactive.
As for `CCCC(=O)OCCC(C)C`, the compound was classed as inactive in experiment [11], in [12], in [13], in experiment [4], in experiment [5] and in [14].
For `CC1(C)NC(=O)N(c2ccc([N+](=O)[O-])c(C(F)(F)F)c2)C1=O`, the result in [15], in experiment [16], in experiment [17], in experiment [18], in [19] and in [1] was inactive. Besides, the outcome in experiment [4] and in experiment [5] was inactive.
Consider `C[C@]12CC[C@@H]3c4ccc(O)cc4CC[C@H]3[C@@H]1CC[C@H]2O`, for which the outcome in [1], in experiment [2], in experiment [3], in experiment [4], in [5] and in [14] was inactive. Further, the result in experiment [6], in experiment [7], in experiment [8], in experiment [9] and in experiment [10] was inactive.
For the compound `Oc1ccc2ccccc2c1`, the outcome in experiment [11], in experiment [12], in experiment [13], in experiment [4] and in experiment [5] was inactive.

A word on the AC50: it is the midpoint of the concentration-response curve, whichever way the signal moves.
